# KCNQ2 block – KCNQ2 (rat) channel inhibition | O88943 | CHO-K1 KCNQ2, FluxOR thallium flux, 20 min; active compounds read low | B-score at 10 µM | 310,000 tested, 1.1% active;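 active = fluorescence ratio B-score at most minus 3 library SDs, with starting brightness B-score within 2 library SDs, cut at about -5.5 in these data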
# Target sequence (O88943 whole entry, looked up): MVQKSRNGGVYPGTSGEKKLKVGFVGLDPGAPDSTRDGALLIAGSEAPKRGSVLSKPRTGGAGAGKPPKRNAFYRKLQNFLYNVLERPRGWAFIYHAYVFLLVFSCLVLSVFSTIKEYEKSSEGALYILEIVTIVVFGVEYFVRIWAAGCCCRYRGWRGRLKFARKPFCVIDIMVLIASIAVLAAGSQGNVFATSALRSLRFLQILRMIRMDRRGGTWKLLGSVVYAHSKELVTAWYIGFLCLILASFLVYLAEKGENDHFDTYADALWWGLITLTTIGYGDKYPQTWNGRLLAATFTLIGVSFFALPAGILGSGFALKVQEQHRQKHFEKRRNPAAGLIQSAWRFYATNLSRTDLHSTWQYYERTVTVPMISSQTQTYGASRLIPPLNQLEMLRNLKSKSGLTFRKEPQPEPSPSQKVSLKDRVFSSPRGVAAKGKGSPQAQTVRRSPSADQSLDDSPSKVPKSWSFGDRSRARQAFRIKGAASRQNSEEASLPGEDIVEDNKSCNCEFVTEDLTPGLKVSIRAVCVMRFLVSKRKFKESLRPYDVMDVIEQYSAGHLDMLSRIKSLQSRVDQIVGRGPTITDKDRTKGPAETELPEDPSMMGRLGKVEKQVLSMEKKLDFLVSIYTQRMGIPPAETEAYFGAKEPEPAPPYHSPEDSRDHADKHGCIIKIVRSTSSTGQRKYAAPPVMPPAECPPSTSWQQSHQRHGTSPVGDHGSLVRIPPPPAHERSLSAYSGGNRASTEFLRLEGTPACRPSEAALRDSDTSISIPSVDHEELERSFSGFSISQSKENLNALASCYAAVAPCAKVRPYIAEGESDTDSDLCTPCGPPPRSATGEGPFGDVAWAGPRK
# KCNQ2 pot – enhances the rat KCNQ2 potassium channel. O88943. CHO-K1 KCNQ2, FluxOR thallium flux fluorescence; active compounds read high. B-score at 10 µM. 310,000 tested, 0.54% active;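 active = fluorescence ratio B-score at least 3 SD of library B-scores, with initial fluorescence B-score within 3 of them, cut at about 5.3 in these data; same plate scores as AID 2156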;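 also: B-score of peak minus minimum over baseline fluorescence ratio after K+ and Tl+ stimulus; positive B-score means potentiation of KCNQ2 with more thallium influx and brighter signal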
# Kir21 conf inh – confirmation of mouse Kir2.1 potassium channel inhibitors. AID 2032. shares compounds with KCNQ2 pot. Tl flux remaining, % of negative control (active compounds read low), % at 10 µM. 2,300 tested, 41% active. Kir2.1-expressing cells, FluxOR thallium flux fluorescence; active compounds read low;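 active = Primary-screen hit whose thallium flux fell at least 3 control SD below untreated wells in both duplicates, with normal baseline fluorescence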;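 also: 0% = blank wells without stimulus and 100% = stimulated no-compound controls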
# HEK293 Tl flux – alters thallium flux in parental HEK293 cells, Kir2.1 counter-screen; shares compounds with KCNQ2 pot; FluxOR thallium flux fluorescence; 0% = unstimulated blank wells; FluxOR signal as % of negative control (100 = no effect), % at 10 µM; 2,300 tested, 19% active; AID 2105;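 active = dye signal at least 3 control SD above or below untreated wells in both duplicates, raw fluorescence within 3, either direction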;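 also: percent is based on the flux ratio of peak minus minimum fluorescence over baseline F0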
# CHO-K1 ctr – counter-screen for KCNQ2 potentiators: effect in parental CHO-K1 cells | shares compounds with KCNQ2 pot | FluxOR thallium flux fluorescence; zero = vehicle mean+3SD, 100% = vehicle-minus-blank window | activity increase over 3SD of controls, % at 10 µM | 1,200 tested, 43% active | AID 2282;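 active = signal rise of at least 3 SD above the untreated control mean, in both duplicate wells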;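 also: counter screen of KCNQ2 potentiator hits so any rise reflects channel-independent effects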
# KCNQ1 pot spec – selectivity of KCNQ2 potentiators: effect on human KCNQ1; shares compounds with KCNQ2 pot; CHO KCNQ1 stable, FluxOR thallium flux fluorescence; beyond 3SD, as % of vehicle-control signal; activation over 3SD threshold, % at 10 µM; 1,200 tested, 28% active; AID 2283;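 active = fluorescence ratio rise of at least 3 SD of vehicle wells above their mean, in both replicate wells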;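 also: 0% = vehicle mean plus 3 SD and 100% = vehicle minus unstimulated blank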
# KCNQ2 pot confirm – rat KCNQ2 channel potentiator confirmation; shares compounds with KCNQ2 pot; CHO-KCNQ2 cells, FluxOR thallium flux fluorescence; potentiation, less the hit threshold, % at 10 µM; 1,200 tested, 68% active; AID 2287;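 active = fluorescence ratio rising 3 SD or more over the vehicle control mean in both replicates, plus primary screen hit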;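 also: peak minus minimum thallium fluorescence divided by baseline after K/Tl stimulus; 0% = vehicle mean plus 3 SD and 100% = vehicle minus unstimulated blank difference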
# Kir21 spec – mouse Kir2.1 off-target activity of KCNQ2 potentiators; shares compounds with KCNQ2 pot; 1,200 tested, 2% active; HEK293 Kir2.1, FluxOR thallium flux fluorescence; activity over 3SD threshold, % at 10 µM;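 active = fluorescence ratio rise of at least 3 SD above the vehicle-control mean, seen in both replicates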;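 also: 0% = vehicle mean plus 3 SD and 100% = vehicle minus no-stimulus blank window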
# KCNQ2 W236L MoA – potentiates the retigabine-insensitive rat KCNQ2 W236L mutant channel | 940 tested, 10% active | shares compounds with KCNQ2 pot | AID 2558 | CHO KCNQ2-W236L, automated patch clamp current | current increase over 3SD of negative controls (%), active compounds read high, % at 25 µM;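 active = current increase at least 3 SD of the untreated controls above them in both duplicate recordings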
# An asterisk follows results filed as active; i = inactive; x = no result shown. Only some compounds are listed: those with a hit (about 1.6% of all), similar ones and a draw of the others.
SMILES,KCNQ2 block,KCNQ2 pot,Kir21 conf inh,HEK293 Tl flux,others
CC(NC(=O)c1ccc(F)cc1Cl)C1CC2CCC1C2 (stereo unspecified),i,x,x,x,
CCOc1ccccc1NC(=O)NC(C)c1ccc2c(c1)OCO2 (stereo unspecified),i,5.83*,i,i,CHO-K1 ctr=4.2*;KCNQ1 pot spec=73.0*;KCNQ2 pot confirm=24.8*;Kir21 spec=-36.9;KCNQ2 W236L MoA=i
O=C(NC1CCN(c2ncccn2)CC1)c1ccccc1Cl,i,x,x,x,
N#Cc1ccc(-c2nc3cc(Cl)ccc3c(=O)n2O)cc1,i,4.67,x,x,
CCOC(=O)Cc1csc(NC(=O)c2ccc3ccccc3n2)n1,i,x,x,x,
COCCn1c(SCC(=O)NCC2CCCO2)nc2c(c1=O)SCC2 (stereo unspecified),i,x,x,x,
Nc1ncccc1OCc1ccc(Cl)c(Cl)c1,i,5.37*,i,i,CHO-K1 ctr=-1.9;KCNQ1 pot spec=-8.9;KCNQ2 pot confirm=-10.3;Kir21 spec=-30.0
CN(Cc1ccc(C#CCCO)cc1)CC1CCCN(CCc2ccc(Cl)cc2)C1 (stereo unspecified),i,x,40.0%*,i,
Cc1ccc(O)c(Cn2nnc3ccccc32)c1,i,1.47,x,x,
COc1ccc(C2(O)CN(c3ccccc3)C3=[N+]2CCS3)cc1OC (stereo unspecified),i,x,x,x,
Cc1cccc(OCC(O)Cn2c(=N)n(Cc3ccccc3)c3ccccc32)c1 (stereo unspecified),i,x,32.0%*,i,
C/C(=C\C(=O)c1ccc(F)cc1)NCc1ccc2c(c1)OCO2,i,x,x,x,
CC1CCCC(NC(=O)COC(=O)Cc2ccc(Br)cc2)C1C (stereo unspecified),i,0.24,x,x,
Cc1c(N=NC2=C(O)CC(C)(C)CC2=O)cc2c(c1[N+](=O)[O-])C(C)(C)CC2(C)C,i,6.68*,i,i,CHO-K1 ctr=41.5*;KCNQ1 pot spec=-10.7;KCNQ2 pot confirm=-0.5;Kir21 spec=-31.4;KCNQ2 W236L MoA=i
CN(Cc1ccccc1)CC1CCCN(CCc2ccccc2F)C1 (stereo unspecified),i,x,x,x,
O=C(O)CSc1nnc(CNc2ccc(F)cc2)n1-c1ccccc1,i,0.62,x,x,
CCc1nnc2c(N(C)S(=O)(=O)c3ccc(C)cc3)nc3ccccc3n12,i,1.4,x,x,
CCC(C)Sc1ccc(-c2nc3ccc(C)cn3c2NCc2ccccc2)cc1OC (stereo unspecified),i,x,x,x,
Cc1nn(C(C)C(=O)NCCCN2CCCCCC2)c(=O)c2c1sc1ccccc12 (stereo unspecified),i,x,x,x,
CC(C)C(CCNC1CCN(C)CC1)c1ccc(Cl)cc1 (stereo unspecified),i,x,x,x,
Cc1ccc(C)c(S(=O)(=O)NCc2ccc3c(c2)OCO3)c1,i,1.03,x,x,
O=c1[nH]cnc2scc(-c3ccc(Br)cc3)c12,i,0.84,x,x,
Cc1cc(C)cc(NC(=O)COc2coc(CN3CCc4ccccc4C3)cc2=O)c1,i,x,x,x,
Nn1c(-c2ccc(O)cc2)nnc1-c1ccc(O)cc1,i,0.04,x,x,
CN(C)c1ccc(C(=O)c2ccccc2C(=O)O)c(O)c1,i,0.86,x,x,
SMILES,KCNQ2 block,KCNQ2 pot,Kir21 conf inh,HEK293 Tl flux,others
COC(=O)c1ccc(Oc2nc(NC(C)C)nc(NC(C)C)n2)cc1,i,x,x,x,
Cc1ccc(CSc2nnc(-c3ccc(NS(=O)(=O)c4ccccc4)cc3)o2)cc1,i,x,x,x,
O=C1OC(c2ccccc2)=C/C1=C/N1CCCCC1,i,x,x,x,
CCn1c(=S)[nH]c2sc3c(c2c1=O)CCCC3,i,15.7*,i,393.0%*,CHO-K1 ctr=40.5*;KCNQ1 pot spec=-16.4;KCNQ2 pot confirm=59.6*;Kir21 spec=-4.0;KCNQ2 W236L MoA=i
Cc1ccc(CNC(=O)C(CC(C)C)OC(=O)c2ccco2)cc1 (stereo unspecified),i,3.61,x,x,
COc1ccccc1C(=O)NNC(=O)C(=O)Nc1ccc(C)c(Cl)c1,i,28*,i,312.0%*,CHO-K1 ctr=77.8*;KCNQ1 pot spec=-8.6;KCNQ2 pot confirm=53.5*;Kir21 spec=-26.6;KCNQ2 W236L MoA=i
Cc1cccc(OCC(O)Cn2c(=N)n(CCN3CCCCC3)c3ccccc32)c1 (stereo unspecified),i,x,x,x,
Oc1c(/C=C/C=C/C=Nc2ccccc2)sc(=S)n1Cc1ccccc1,i,x,x,x,
Oc1c(Br)cc(Br)cc1CNc1cccc2cccnc12,i,8.76*,i,i,CHO-K1 ctr=2.2*;KCNQ1 pot spec=-25.9;KCNQ2 pot confirm=-20.3;Kir21 spec=-25.9
Cc1ccc(-n2nc3c(=O)n(CC(=O)NC4CCCCCC4)nc(C)c3c2C)cc1,i,0.26,x,x,
Cc1cc(Cl)c(S(N)(=O)=O)cc1OCC(=O)NC1CCCCC1,i,x,x,x,
Cc1cccc(C=Nc2ccc3c4c(cccc24)CC3)c1O,i,x,x,x,
Cc1ccc2[nH]c3c(N4CCN(Cc5ccccc5)CC4)ncnc3c2c1,i,x,x,x,
Cc1ccc(C)c(NC(=O)CSc2nc3nc(-c4cccs4)cc(C(F)(F)F)c3c(=O)[nH]2)c1,i,6.38*,i,i,CHO-K1 ctr=-7.9;KCNQ1 pot spec=33.8*;KCNQ2 pot confirm=-96.8;Kir21 spec=-35.1
CCOc1cc(N2CCOCC2)c(OCC)cc1NC(=O)CC12CC3CC(CC(C3)C1)C2,i,23.4*,i,i,CHO-K1 ctr=-18.4;KCNQ1 pot spec=-25.2;KCNQ2 pot confirm=113.2*;Kir21 spec=-28.4;KCNQ2 W236L MoA=0.7%*
COc1ccccc1OCC(=O)N(Cc1nc(-c2ccc(Cl)cc2)no1)C(C)C,i,x,x,x,
CCOc1ccc(N(Cc2cc3cc(C)ccc3[nH]c2=O)S(=O)(=O)c2ccccc2)cc1,i,x,x,x,
Cc1ccc(OCCCCNC2CCCC(C)C2C)c(C)c1 (stereo unspecified),i,x,i,i,
Cn1/c(=N\NC(=O)C2CCCCC2)sc2ccccc21,i,9.9*,i,i,CHO-K1 ctr=-20.8;KCNQ1 pot spec=-8.7;KCNQ2 pot confirm=0.0*;Kir21 spec=-30.6;KCNQ2 W236L MoA=i
CS(=O)(=O)N1CCN(C(=O)Nc2ccccc2)CC1,i,0.31,x,x,
CCOc1ccc(NC(=O)Cc2ccc(NC3=NC4CS(=O)(=O)CC4S3)cc2)cc1 (stereo unspecified),i,17.3*,i,i,CHO-K1 ctr=8.6*;KCNQ1 pot spec=-18.1;KCNQ2 pot confirm=-17.7;Kir21 spec=-30.2
COc1ccc(NC(=O)CSc2nnc(-c3cccnc3)o2)c(OC)c1,i,x,x,x,
O=C1CC(N2CCN(C3CC(=O)N(CCc4ccccc4)C3=O)CC2)C(=O)N1CCc1ccccc1 (stereo unspecified),i,0.42,x,x,
CCOc1[nH]n(-c2ccccc2)c(=O)c1C=Nc1ccc(OC)cc1,i,0.02,x,x,
Cc1ccc(S(=O)(=O)Nc2cc(C(C)C)c(O)cc2C)cc1,i,x,34.0%*,71.0%*,
CN(c1ccccc1)c1ccc(/C=C/[N+](=O)[O-])cc1,i,x,i,i,
O=C(O)CN1C(=O)COc2ccc(S(=O)(=O)N3CCCCCC3)cc21,i,x,x,x,
COCCn1c(-c2ccc(OC)cc2)cnc1N,i,x,x,x,

# Bioassay records as filed in PubChem BioAssay.
